# A549 tox = kills or reduces viability of A549 cells in Nrf2 counter-screen. Potency, µM (doses to about 46 µM), for inactives: top-dose activity change, negative = cytotoxicity, most hits filed as inhibitors. AID 504648. A549 ARE-Fluc cells, CellTiter-Fluor viability, 18-24 h. hit rate 0.16% among 390,000; also: potency is read from the fitted curve at half-maximal effect; % is scaled to controls: 0 for no effect and ±100 for the full control effect
#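 Cytotoxicity counterscreen: CellTiter-Fluor fluorescence was measured in A549 ARE_Fluc cells after 18-24 h of compound exposure in a concentration series. The subsequent BugLite luminescent read reports ARE-luciferase activity.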
# Nrf2 activator = Nrf2 pathway activation. Potency, µM (highest dose often 46.1 µM), without a hit: top-dose activation, hits mostly activators. hit rate 0.31% among 410,000. AREc32 ARE-luciferase reporter (MCF7-derived line), luminescence, 24 h; also: potency is read from the fitted curve at half-maximal effect; % of control where 0% means no effect; nearly all actives have a fitted effect of over 65% in size
#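 AREc32_Fluc, 1000 cells/well, OPTI-MEM + 5% FBS, o/n 37 deg C 5% CO2; 23 nL cpd by pin tool, 24 hr; Steady-Glo 30 min RT, luminescence.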
# Nrf2 inh = Nrf2 pathway inhibition; A549 ARE-Fluc reporter, luciferase luminescence, 18-24 h; Potency, µM (doses to about 46 µM), for the others: at the top dose activity change, negative = inhibition, usual class: inhibitors; hit rate 2.1% among 360,000; also: potency is read from the fitted curve at half-maximal effect; % is scaled to controls: 0 for no effect and ±100 for the full control effect; nearly all actives have a fitted effect of over 60% in size
#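 Nrf2 function is reported as luminescence of an ARE-controlled luciferase in A549 cells. Compounds were tested at several concentrations, and a CellTiter-Fluor read on the same wells flagged cytotoxicity.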
# ALOX12 inh = inhibitors of human 12S-lipoxygenase ALOX12. hit rate 1.1% among 580,000. purified 12hLO, xylenol orange hydroperoxide absorbance. P18054. Potency, µM (highest dose often 108 µM), for inactives: at the top dose activity change, negative = inhibition, most hits filed as inhibitors; also: potency is read from the fitted curve at half-maximal effect; % is scaled to controls: 0 for no effect and ±100 for the full control effect
#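 Purified human 12hLO at 150 nM in 25 mM Hepes, 0.01% Triton X-100, pH 7.0, preincubated 15 min at room temperature with compound. Reaction started with 40 uM arachidonic acid, 30 min at room temperature. Hydroperoxide measured by Fe-xylenol orange, 573/405 nm absorbance ratio.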
# ERG Ets-DNA blk = blocks human ERG Ets domain binding to DNA; P11308; Potency, µM (highest dose often 76.9 µM), for the others: at the top dose FP activity, negative = inhibition, usual class: inhibitors; fluorescence polarization, His-ERG Ets domain / labelled DNA; hit rate 0.028% among 370,000; active = well fitted inhibition curve with a large enough effect in the polarisation, with a control signal flat; inconclusive = small, poorly fitted or top-dose-only effect, or effect the other way, or a change in a side signal; inactive = no such curve, though single readings can be large or run the other way; the % refers to the polarisation;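 also: polarization taken with two DNA probes labelled with fluorescein and Texas red; potency is read from the fitted curve at half-maximal effect; % of control where 0% means no effect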
# Target sequence (P11308 whole entry, looked up, the tested form may be a part): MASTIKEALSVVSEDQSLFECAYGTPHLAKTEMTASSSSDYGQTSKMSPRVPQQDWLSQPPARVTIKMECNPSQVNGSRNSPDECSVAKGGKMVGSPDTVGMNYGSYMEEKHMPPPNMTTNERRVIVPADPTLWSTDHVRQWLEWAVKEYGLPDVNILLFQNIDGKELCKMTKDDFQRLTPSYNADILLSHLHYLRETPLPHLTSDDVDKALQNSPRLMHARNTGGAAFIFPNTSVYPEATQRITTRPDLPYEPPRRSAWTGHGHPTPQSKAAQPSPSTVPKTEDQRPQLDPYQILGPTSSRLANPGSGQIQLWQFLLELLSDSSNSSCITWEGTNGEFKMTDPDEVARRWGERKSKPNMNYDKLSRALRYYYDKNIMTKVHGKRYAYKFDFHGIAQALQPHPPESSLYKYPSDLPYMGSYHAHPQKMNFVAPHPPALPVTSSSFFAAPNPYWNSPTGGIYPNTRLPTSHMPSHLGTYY
#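 His-tagged ERG Ets domain (1 uM in the protein solution; 300mM KCl, 50mM Tris-HCl, 1mM EDTA, 1mM DTT, pH 7.5) received compound, then a probe mix of 5 nM fluorescein-DNA and 100nM Texas-615-DNA. Fluorescence polarization was read for both dyes.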
# LDHA block = LDHA (human) enzyme inhibition | P00338 | purified LDHA, NADH/diaphorase-resazurin fluorescence; stronger effect = lower value | activity change, % (values are at about 110 or 230 µM) | hit rate 0.15% among 480,000; in the data active = activity change below about -30%; inconclusive = mostly about -25% to -30%;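 also: plate controls were DMSO wells for no effect and wells without enzyme for full effect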
#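 Resorufin fluorescence (ex540/em590), read at 0 and 20 min after diaphorase/resazurin addition, reports the NADH left after a 5 min room-temperature reaction of 2 nM human LDH5 with 0.06 mM NADH and 0.2 mM pyruvate.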
# Active calls of the source: *; ? = inconclusive; . = not tested or not shown; ! = a repeat was not active; [ ] = another dose, or the depositor's remark. An excerpt weighted towards active compounds, which were near 2.7% of everything screened. Unless noted, calls follow the shape of the dose curve; as a rule, active = well fitted curve in the direction sought with a large enough effect; inconclusive = small, poorly fitted or top-dose-only effect, or another doubt; inactive = no such curve, though single readings can be large; an effect the other way counts as inactive or inconclusive.
SMILES,A549 tox,Nrf2 activator,Nrf2 inh,ALOX12 inh,ERG Ets-DNA blk,LDHA block
COc1ccccc1C(=O)NC(=S)/C=C1/N(C)c2ccccc2C1(C)C,?,1%,?,28µM*,3%,-4
Fc1c(F)c(F)c(/C=N/Nc2c(F)c(F)c(F)c(F)c2F)c(F)c1F,.,.,.,-5%,.,3
O=C(O)/C=C/C(=O)NCc1csc2ccccc12,18%,0%,22%,25µM*,-6%,-9
COc1cccc(NC(=O)Nc2cccn(Cc3ccccc3)c2=O)c1,-28%,6%,12µM*,48%,-1%,22
O=C(NCc1c(F)cccc1F)c1cc(COc2c(F)cccc2F)on1,18%,10%,?,2%,7%,2
Cc1ccc(Cl)cc1N1CCN(C(=S)NCCc2ccccc2)CC1,-6%,3%,-10%,35µM*,-1%,1
Cc1ccc(NC(=O)c2nsc(Cl)c2Cl)cc1,5%,5.6µM*,?,0%,-18%,-11
CC(C)c1nc(NCC2CCCO2)c(C#N)c2c1CCCC2 (stereo not drawn),.,.,.,-7%,.,1
COc1ccc(OC)c(NC(=S)NCCC(c2ccccc2)c2ccccc2)c1,-7%,0%,?,8.9µM*,-7%,0
Nc1ccc2c(c1)C(=O)C(=O)c1ccccc1-2,?,-3%,.,?,0%,32
O=S(=O)(CCNCc1ccc(Cl)c(Cl)c1)Cc1ccccc1,.,.,.,?,.,-3
COc1ccc(C(=O)NC(=S)NCc2ccccc2)cc1,13%,0%,?,0.71µM*,-5%,-1
Cc1cc(-n2cccc2)ccc1Br,.,.,.,21%,.,7
CC(C)n1nnnc1SCC(=O)N1N=C(c2cc3ccccc3o2)CC1c1ccco1 (stereo not drawn),.,.,.,?,.,4
N#Cc1ccccc1-c1ccc2ncnc(NCc3cccs3)c2c1,.,.,.,13µM*,.,.
CCNC(=O)C(C)Nc1nc(-c2ccccc2)nc2ccccc12 (stereo not drawn),.,.,.,-29%,.,-3
CCCCOC(=O)CSC1=C(C#N)C(c2ccccc2OCC)C(C#N)C(=O)N1 (stereo not drawn),?,0%,10µM*,.,-4%,-6
O=C(N/N=C/C(Br)=C/c1ccccc1)NC1CCCCC1,-10%,?,1%,-13%,-1%,2
O=C(C1CC1)N(Cc1ccc2c(c1)CN(S(=O)(=O)c1cc(F)ccc1F)CCO2)c1ccccc1,.,.,.,-1%,.,10
Cn1c(=O)c2[nH]c(COc3ccc(C(C)(C)C)cc3)nc2n(C)c1=O,-19%,-1%,12µM*,.,-11%,-2
Cn1nc(C(=O)NC2CCCc3ccccc32)c2ccccc2c1=O (stereo not drawn),.,.,.,64%,.,3
COc1ccc(C(=O)Oc2cc(/C=N/NS(=O)(=O)c3ccccc3)ccc2OC)cc1,-2%,0%,.,-4%,9%,-6
O=C(C[C@H]1C[C@H](C(=O)N2CCCCC2)[C@@]2(CCc3ccccc3)c3[nH]c4ccc(Cl)cc4c3CCN2C1=O)NCCC1=CCCCC1,2%,1%,1%,2%,8%,2
C=CC[C@@H](Cc1ccc(F)cc1)C(=O)OC[C@H]1CCCN1C(=O)[C@@H](CC=C)CC(=O)N[C@@H](CO)Cc1ccccc1,-22%,-2%,?,-5%,19%,7
CCCCC(=O)OC1=C(C(=O)c2ccccc2)N(CCC)S(=O)(=O)c2ccccc21,?,-1%,?,-2%,-7%,0
SMILES,A549 tox,Nrf2 activator,Nrf2 inh,ALOX12 inh,ERG Ets-DNA blk,LDHA block
COc1ccc(CNCc2cn(-c3cccc(F)c3)nc2-c2ccc(C)o2)cc1,-17%,-4%,0%,45µM*,11%,3
Cc1ccc(N(C(=O)CCl)C(C(=O)NC2CCCCC2)c2cccnc2)cc1C (stereo not drawn),-7%,14µM*,-10%,?,7%,-8
Nc1ccccc1C1CC1,.,.,.,7.1µM*,.,15
COc1cccc(Cn2c(=O)c(-c3cn(C)c4ccccc34)nc3cnc(OC)nc32)c1,.,.,.,40µM*,.,.
NC(=O)C1CCN(C(=O)COc2ccc(S(=O)(=O)NC3CCCC3)cc2)CC1,0%,0%,2%,11%,1%,-5
CC(=O)Nc1ccc(S(=O)(=O)N2CCN(C(C)CCc3ccccc3)CC2)cc1 (stereo not drawn),5%,0%,-15%,5.6µM*,6%,-8
CC(=O)c1c(C)oc2ccc(N(C(=O)c3ccncc3)S(=O)(=O)c3ccc(F)cc3C)cc12,-8%,0%,?,-14%,-7%,4
COc1ccccc1N1CCN(CC(=O)N2CCCC2)CC1,20%,3%,6%,-27%,2%,-37*
COc1ccc(C(=O)/C=C/c2ccccc2)cc1OC,.,.,.,-13%,.,6
CC/C=C\CC/C=C/CO,.,.,.,6%[176 µM],.,.
CC(=O)Nc1ccc2c(O)cc(S(=O)(=O)O)cc2c1,2%,1%,4%,?,10%,13
CC(C)(C)NC(=O)C1CCN(c2oc(-c3ccco3)nc2C#N)CC1,.,.,.,?,.,6
COC(=O)c1sc(N2C(=O)C(O)=C(C(=O)c3ccc(C)o3)C2c2cccs2)nc1C (stereo not drawn),?,28%,21µM*,.,23%,1
COc1ccccc1-n1c(=S)sc2c(=O)n(Cc3ccco3)c(SC)nc21,2%,0%,8.2µM*,9%,1%,-6
CC(=O)c1c(C)[nH]c(C(=O)COc2cc(C)ccc2C(C)C)c1C,-12%,0%,7.3µM*,0%,-3%,0
CCOC(=O)N1CCC(NC(=O)c2ccc3c(c2)N(C)C(=O)/C(=C/c2cccc(OC)c2)S3)CC1,8%,0%,16µM*,37%,-17%,-1
CCn1c2ccccc2c2cc(NC(=O)c3ccco3)ccc21,-18%,2%,21µM*,-8%,.,-3
CC1CCN(S(=O)(=O)c2ccc(C(=O)Nc3nnc(-c4ccco4)o3)cc2)CC1,0%,-1%,8.2µM*,-10%,16%,0
COc1ccc(OC)c(NC(=O)C2COc3ccccc3O2)c1 (stereo not drawn),-7%,4%,-10%,0%,2%,-2
CCC(=O)N1CCc2cc(Br)cc(S(=O)(=O)CCC(=O)N3CCN(c4cccc(C)c4)C(C)C3)c21 (stereo not drawn),?,7%,5%[9.27 µM],-6%,2%,4
CCCC(=O)Nc1ccc(C(=O)Nc2cc(C(F)(F)F)ccc2Cl)cc1,-14%,0%,10µM*,64%,4%,-6
O=C(O)C/C(=C/c1ccc(Br)cc1)c1nc2ccccc2s1,.,.,.,32µM*,.,6
O=C(O)Cc1cccc(OCCCN(Cc2cccc(C(F)(F)F)c2Cl)CC(c2ccccc2)c2ccccc2)c1,.,.,.,24µM*!,.,.
COc1ccc(Cc2nc3ccc(C(=O)NCc4cc(C)no4)cc3o2)cc1,1%,3%,?,2%,0%,-1
